An excerpt weighted towards active compounds, which were near 8% of everything screened.
ELG1 repair inh – qHTS screen for small molecules that inhibit ELG1-dependent DNA repair in human embryonic kidney (HEK293T) cells expressing luciferase-tagged ELG1; HEK293T ELG1-luciferase reporter, luminescence, 16 h; DNA damage induced by 5-fluorouridine; Potency, µM (titrated, usually from 46.1 µM), usual class: inhibitors; AID 504467, 2011; 330,000 compounds, 2.3% hits; further: nearly all actives have a fitted effect of over 55% in size
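HEK293T cells expressing luciferase-tagged ELG1 (2,000/well) received 5-Fluorouridine plus compound or DMSO for 16 hr at 37 °C. Luciferase was read by ONE-Glo luminescence after 30 min at room temperature.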
Coupling enz – qHTS Assay for Inhibitors of Fructose-1,6-bisphosphate Aldolase from Giardia Lamblia: Coupling assay counterscreen; coupling enzyme system counterscreen, AmpLite Red fluorescence; activity change, negative = inhibition, % at 58.2 µM, hits read low; 290,000 compounds, 0.67% hits; AID 2472, 2010; in the data active means activity change below about -30%
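Final compound at 57.5 uM, incubated 10 min at RT with coupling enzyme reagent (glyceraldehyde-3-phosphate), then 20 min with substrate and AmpLite Red detection. Fluorescence read at 525/598 nm; tests interference with the coupling assay, not aldolase inhibition.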
RORgamma inh – qHTS for inhibitors of ROR gamma transcriptional activity; Nuclear receptor ROR-gamma (Mus musculus), P51450; Drosophila S2 Gal4-RORgamma UAS-luciferase reporter, 20 h; Potency, µM (series often up to 53.6 µM), most hits filed as inhibitors; 310,000 compounds, 5.4% hits; AID 2551, 2010; further: nearly all actives have a fitted effect of over 60% in size
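Compounds are pin-transferred onto Drosophila Schneider cells expressing a copper-inducible Gal4–ROR gamma transactivation domain fusion. After 1 hr, copper sulfate is added to 700 uM final; luciferase is read 20 hr later.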
Gal4-VP16 FLuc – VP16 counterscreen qHTS for inhibitors of ROR gamma transcriptional activity; Drosophila S2 Gal4-VP16 UAS-luciferase, luminescence, 20 h; Potency, µM (highest dose often 53.6 µM), hits mostly inhibitors; 310,000 compounds, 3.5% hits;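 further: Gal4-VP16 expression switched on by copper sulfate through the metallothionein promoter; nearly all actives have a fitted effect of over 50% in size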
TSHR antagonist – Antagonists of the Thyroid Stimulating Hormone Receptor: HTS campaign | TSHR-expressing cells, TSH-stimulated cAMP HTRF, 2 h; stronger effect = lower value | 330,000 compounds, 0.2% hits | activity change, negative = inhibition, % at 11.5 µM;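 active means activity change below a set negative limit, meaning inhibition stronger than a set level, cut at about -70% in these data; inconclusive means activity change between two set negative limits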
Target sequence (P16473 whole entry, looked up): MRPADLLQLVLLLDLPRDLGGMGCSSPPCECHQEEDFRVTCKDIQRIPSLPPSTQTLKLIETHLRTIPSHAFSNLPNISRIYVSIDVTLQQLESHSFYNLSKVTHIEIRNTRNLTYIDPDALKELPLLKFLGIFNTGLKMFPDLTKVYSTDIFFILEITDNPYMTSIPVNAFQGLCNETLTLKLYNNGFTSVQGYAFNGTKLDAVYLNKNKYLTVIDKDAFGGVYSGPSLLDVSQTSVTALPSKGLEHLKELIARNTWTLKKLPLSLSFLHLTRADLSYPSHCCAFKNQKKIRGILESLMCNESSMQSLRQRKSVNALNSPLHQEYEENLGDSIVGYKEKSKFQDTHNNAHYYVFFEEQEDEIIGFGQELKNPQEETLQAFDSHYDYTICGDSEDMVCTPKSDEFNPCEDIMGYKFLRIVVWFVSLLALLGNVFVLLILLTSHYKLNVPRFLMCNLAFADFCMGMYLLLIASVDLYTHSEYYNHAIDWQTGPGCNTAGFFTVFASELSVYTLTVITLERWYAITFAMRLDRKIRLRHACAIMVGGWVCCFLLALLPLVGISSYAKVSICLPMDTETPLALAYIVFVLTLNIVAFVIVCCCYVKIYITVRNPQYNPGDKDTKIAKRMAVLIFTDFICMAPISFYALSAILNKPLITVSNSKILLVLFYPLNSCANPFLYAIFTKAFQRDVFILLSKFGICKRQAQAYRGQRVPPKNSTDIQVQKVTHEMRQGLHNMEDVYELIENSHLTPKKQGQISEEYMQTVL
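Antagonism was scored as loss of TSH-driven cAMP in TSHR cells, stimulated with 4nM TSH (EC80) for 2 hours at 37 deg C and detected by homogeneous HTRF competition immunoassay.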
Large screens that a line does not name were inactive. Unless noted, the call rests on the fitted dose curve; in most records, active means well fitted curve in the direction sought with a large enough effect; inconclusive means small, poorly fitted or top-dose-only effect, or another doubt; inactive means no such curve, though single readings can be large; an effect the other way counts as inactive or inconclusive.

Cc1cc(C)nc(N/N=C/c2cc(Br)ccc2O)n1	ELG1 repair inh inconclusive, RORgamma inh 3.2µM, Gal4-VP16 FLuc 18µM
O=C(Nc1ccnn1C1CCN(Cc2cccc(OCCO)c2)CC1)C1CCOC1 (stereo unspecified)	none (no result: Coupling enz)
O=C(Nc1ccccc1)N1CCCN(Cc2ccccc2F)C1	none
Clc1ccc(CSc2nnc(Cn3cnc4ccccc43)o2)cc1	Gal4-VP16 FLuc 16µM
O=C(/C=C/c1cn(-c2ccccc2)nc1-c1cccnc1)c1ccco1	RORgamma inh 6.3µM, Gal4-VP16 FLuc inconclusive
Cc1nc2cc(-c3cccc(F)c3)nn2c(C)c1CCC(=O)N1CCN(c2ccccn2)CC1	RORgamma inh inconclusive
COc1cccc(-c2c(C(=O)N/N=C/c3ccco3)nnn2-c2nonc2N)c1	RORgamma inh 11µM
Cc1c(Cl)cccc1NC(=O)C1COc2ccccc2O1 (stereo unspecified)	none
CN(C)c1ncnc2ccc(-c3cccc(C#N)c3)cc12	none (no result: ELG1 repair inh, TSHR antagonist)
COc1ccc(NC=O)c(C(=O)CCNC(C)=O)c1	none (no result: ELG1 repair inh, TSHR antagonist)
CCn1c(-c2cccc(Cl)c2)n[nH]c1=S	RORgamma inh 6.31µM, Gal4-VP16 FLuc 11.2µM
C=C(C)C(O)/C=C/c1ccccc1OC (stereo unspecified)	none (no result: ELG1 repair inh, TSHR antagonist)
Cc1oc(-c2ccc(Cl)cc2)nc1CN1CCC(C(=O)NCCCN2CCOCC2)CC1	none
Cc1nn(C)cc1CNC(=O)c1cc2n(n1)C(C(F)(F)F)CC(c1cccs1)N2 (stereo unspecified)	ELG1 repair inh 23.1µM
COc1ccc2nc(-c3ccc(N(C)C)cc3)sc2c1	RORgamma inh 0.63µM, Gal4-VP16 FLuc 5µM (no result: ELG1 repair inh, TSHR antagonist)
Cc1nc2sc(C(N)=O)c(N)c2c2c1CCCC2	ELG1 repair inh inconclusive, RORgamma inh 5.62µM
CC(=O)Nc1ccc(NC(=S)NC(=O)c2ccc([N+](=O)[O-])cc2)cc1	none
O=c1c(-c2ccco2)[n+]([O-])c2ccccc2n1OCc1ccccc1[N+](=O)[O-]	ELG1 repair inh 23.1µM
CCOc1ccc(-n2c(SCC(=O)Nc3cc(C)on3)nc3c(c2=O)SCC3)cc1	TSHR antagonist -85
CCCCC(=O)N/N=C/c1ccc(-c2ccc([N+](=O)[O-])cc2)o1	RORgamma inh inconclusive
O=C1[C@@H](Oc2ccccc2)[C@@H](c2ccncc2)N1c1ccncc1	ELG1 repair inh inconclusive (no result: Coupling enz, RORgamma inh, Gal4-VP16 FLuc)
CCOc1ccc(S(=O)(=O)Nc2nc3ccccc3nc2Cl)cc1	none
COc1cc(-c2nnc3sc(C4CCCCC4)nn23)cc(OC)c1OC	ELG1 repair inh inconclusive, RORgamma inh inconclusive
O=C(Nc1nc2ccccc2[nH]1)C1CCC1	ELG1 repair inh inconclusive, RORgamma inh inconclusive, Gal4-VP16 FLuc inconclusive
O=S(=O)(c1ccccc1)N1CCC[C@@]2(CCN(Cc3nccs3)C2)C1	none (no result: ELG1 repair inh, TSHR antagonist)
CN(C(=O)CN1CCC(NC(=O)c2ccccc2Br)CC1)C1CCCCC1	none
C[C@H](NC(=O)N1CCn2c1nc1ccccc12)C(=O)NCC1CCCO1 (stereo partly specified)	none (no result: Coupling enz)
CCOc1ccccc1CNC(=O)Cn1nc(C)c2c(C)n(-c3ccc(C)cc3)nc2c1=O	ELG1 repair inh 2.9µM, RORgamma inh inconclusive, Gal4-VP16 FLuc inconclusive
C/C(=N\NC(=O)c1nnn(-c2nonc2N)c1CN1CCCCC1)c1ccccc1O	ELG1 repair inh 18µM, RORgamma inh 6.3µM, Gal4-VP16 FLuc inconclusive
CCOc1ccccc1NC(=O)C1=C(C)NC(=S)NC1c1cccs1 (stereo unspecified)	ELG1 repair inh inconclusive, RORgamma inh 6.3µM, Gal4-VP16 FLuc 20µM
CN(Cc1ccccc1)C(=O)c1cccc(NC(=O)C2CCCN(C(=O)OC(C)(C)C)C2)c1 (stereo unspecified)	ELG1 repair inh 26µM (no result: Coupling enz, RORgamma inh, Gal4-VP16 FLuc)
Cc1ccc2c(c1)C(c1ccccc1)N(C(=O)c1ccccc1[N+](=O)[O-])CC(=O)N2 (stereo unspecified)	ELG1 repair inh 20.6µM
Oc1ccc2ccccc2c1C=NCc1cn2ccsc2n1	Coupling enz -35, RORgamma inh inconclusive, Gal4-VP16 FLuc 13µM
COC(=O)[C@@]1(Cc2ccc(OC)cc2)[C@H]2c3cc(C(=O)N(C)C)n(Cc4ccsc4Br)c3C[C@H]2CN1C(=O)c1ccccc1	none (no result: ELG1 repair inh, TSHR antagonist)
CCC(=O)Nc1ccc(N2CCN(C(=O)c3cccs3)CC2)cc1	none
CCc1nnc(N2C(=N)SCC2=O)s1	RORgamma inh 1.41µM, Gal4-VP16 FLuc 12.6µM
CN(C(=O)CCc1nnc(CCCCc2ccccc2)o1)C1CC(C)(C)NC(C)(C)C1	RORgamma inh 2µM, Gal4-VP16 FLuc 4.5µM
c1ccc(CNc2nc(-c3ccccc3)nc3ccccc23)cc1	none
O=C(O)c1ccc(N=NNc2cccc([N+](=O)[O-])c2)cc1	ELG1 repair inh inconclusive
CN(CCn1ccnc1)Cc1cn(-c2ccccc2)nc1-c1ccc2c(c1)OCO2	none
O=c1c2cc(Cl)ccc2nc(-c2ccc(Cl)c(Cl)c2)n1O	none
O=C(Nc1cccnc1)c1cc2c(s1)-c1ccccc1OC2	ELG1 repair inh inconclusive, RORgamma inh 4.5µM
CCOC(=O)C1CCN(C(=S)Nc2cccc(C)c2C)CC1	RORgamma inh 11µM
Cc1cc(-c2ccc(N=Nc3ccc4c(S(=O)(=O)O)cc(S(=O)(=O)O)c(N)c4c3O)c(C)c2)ccc1N=Nc1ccc2c(S(=O)(=O)O)cc(S(=O)(=O)O)c(N)c2c1O	Coupling enz -38, RORgamma inh inconclusive, Gal4-VP16 FLuc inconclusive (no result: ELG1 repair inh, TSHR antagonist)
COc1ccc(C(=O)NC(=S)NC(C)C)cc1Br	RORgamma inh 1.8µM, Gal4-VP16 FLuc 11µM
Cc1cccc(C)c1NC(=S)/N=C/N(C)C	RORgamma inh 20µM
Cc1c(Br)c(=O)oc2c(Br)c(O)c(O)cc12	RORgamma inh 5µM
N#Cc1cccc(NC(=O)N2CC[C@@]3(CCCN(C(=O)c4csnn4)C3)C2)c1	none (no result: ELG1 repair inh, TSHR antagonist)
CC(C)C(=O)Nc1ccc(NC(=S)NC(=O)c2ccc([N+](=O)[O-])cc2)cc1	RORgamma inh 10µM
O=C(COC(=O)/C=C/c1cn(-c2ccccc2)nc1-c1ccc2c(c1)OCCO2)NC1CCS(=O)(=O)C1 (stereo unspecified)	ELG1 repair inh 18µM, RORgamma inh inconclusive
Cc1csc(NC(=O)c2ccc(N3CCCC3=O)cc2)n1	ELG1 repair inh inconclusive, RORgamma inh 2.51µM, Gal4-VP16 FLuc inconclusive

Compound activity deposited in PubChem BioAssay by National Center for Advancing Translational Sciences (NCATS).
